This passage reports outcome and Potency results from PubChem BioAssay (NCATS).

Experiment [1] has as its target Pyruvate kinase PKM (Homo sapiens) (UniProt P14618). The experiment can be described thus: qHTS Assay for Activators of Human Muscle Pyruvate Kinase (AID 954; active = well fitted curve in the direction sought with a large enough effect, not every such curve was filed as active). A digest of the protocol:
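Compound pinned into substrate mix (0.5 mM PEP, 0.1 mM ADP), then 0.1 nM PKM2 added; 1 h, RT. Stop/detection luciferase reagent added, luminescence read. Normalized to no-inhibition and no-enzyme or reference-inhibitor controls.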

Experiment [2] is described as follows: Cell Viability - LYMP1-002 - Assay at 16 hr (AID 948). Note: potency is the fitted concentration of half-maximal effect. A digest of the protocol: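 Acute cytotoxicity is scored as a concentration-dependent fall in intracellular ATP in a human lymphoblastoid line (LYMP1-002) after 16 hr compound exposure at 37 C, measured by luciferase luminescence.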
The nature of experiment [3]: MultiTox-Fluor Cytotoxicity Assay - LYMP1-002 - Dead Cells (AID 960). Note: nearly all actives have a fitted effect of over 60% in size. Note: potency is the fitted concentration of half-maximal effect. A digest of the protocol: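 Cells were plated, rested 5 hr, then treated with compound dilution series for 16 hr at 37 C. After adding substrate reagent and 60 min at room temperature, dead-cell protease fluorescence gave concentration-response curves fitted by the Hill equation.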
A short description of experiment [4]: MultiTox-Fluor Cytotoxicity Assay - LYMP1-003 - Dead Cells (AID 961). Note: nearly all actives have a fitted effect of over 70% in size. A digest of the protocol:
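LYMP1-003 human lymphoblastoid cells (2500/well) exposed to compound 16 h at 37 C in complete medium; dead-cell protease read with bis-AAF-R110 fluorescence (Ex/Em 485/520) after 60 min at room temperature. Normalized to DMSO and 15 uM tetraoctylammonium bromide; AC50 from Hill fit.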

Experiment [5] can be described thus: Cell Viability - LYMP1-003 - Assay at 24 hr (AID 963). Note: potency is the fitted concentration of half-maximal effect. A digest of the protocol:
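Cytotoxicity is scored as a concentration-dependent fall in ATP-linked luciferase signal in human lymphoblastoid LYMP1-003 cells treated 24 hr at 37 C in complete culture medium.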

Experiment [6] is described as follows: Cell Viability - LYMP1-003 - Assay at 40 hr (AID 964). Note: nearly all actives have a fitted effect of over 60% in size. Note: potency is the fitted concentration of half-maximal effect. A digest of the protocol:
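Luminescent ATP signal (CellTiter-Glo) served as the viability read-out after 40 hr compound treatment of human lymphoblastoid LYMP1-003 cells at 37 C. Decreases in ATP were fitted with the Hill equation to give AC50.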

The nature of experiment [7]: Cell Viability - LYMP2-003 (AID 965).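 Note: cells exposed to compounds for 24 h before reading; nearly all actives have a fitted effect of over 50% in size.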 Note: potency is the fitted concentration of half-maximal effect. A digest of the protocol:
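Acute cytotoxicity is scored as a concentration-dependent drop in intracellular ATP, measured by luciferase luminescence in human lymphoblastoid cells treated for 24 hours at 37 C. AC50 values derive from Hill-equation modelling.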

A short description of experiment [8]: Cell Viability - LYMP2-004 (AID 966).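 Note: cells exposed to compound for 24 h; nearly all actives have a fitted effect of over 65% in size.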 Note: potency is the fitted concentration of half-maximal effect. A digest of the protocol: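 qHTS cytotoxicity: human lymphoblastoid line, 24 hr compound treatment, 37 C, complete medium. Viability read as cellular ATP via luciferase luminescence; tetraoctylammonium bromide served as positive control.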
Experiment [9] addresses Pyruvate kinase (Leishmania mexicana) (UniProt Q27686). The experiment can be described thus: qHTS Validation Assay for Activators of Leishmania Mexicana Pyruvate Kinase (AID 959). A digest of the protocol:
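Read-out: luminescence from PKLight stop/detection reagent, data normalized to DMSO. Reaction: 0.2 nM E451W LmPYK, 0.5 mM PEP, 0.1 mM ADP, pH 7.2, 1 h room temperature.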
For orientation: In qHTS, concentration-response curves come from the screen itself.

SMILES strings stand for the structures. Results filed as inconclusive are left out. The source made the active and inactive calls. Unless noted, calls come from the whole dose curve; as a rule, active = well fitted curve in the direction sought with a large enough effect; inconclusive = small, poorly fitted or top-dose-only effect, or another doubt; inactive = no such curve, though single readings can be large; an effect the other way counts as inactive or inconclusive.

Sequence of Pyruvate kinase PKM (Homo sapiens) (P14618 whole entry, looked up): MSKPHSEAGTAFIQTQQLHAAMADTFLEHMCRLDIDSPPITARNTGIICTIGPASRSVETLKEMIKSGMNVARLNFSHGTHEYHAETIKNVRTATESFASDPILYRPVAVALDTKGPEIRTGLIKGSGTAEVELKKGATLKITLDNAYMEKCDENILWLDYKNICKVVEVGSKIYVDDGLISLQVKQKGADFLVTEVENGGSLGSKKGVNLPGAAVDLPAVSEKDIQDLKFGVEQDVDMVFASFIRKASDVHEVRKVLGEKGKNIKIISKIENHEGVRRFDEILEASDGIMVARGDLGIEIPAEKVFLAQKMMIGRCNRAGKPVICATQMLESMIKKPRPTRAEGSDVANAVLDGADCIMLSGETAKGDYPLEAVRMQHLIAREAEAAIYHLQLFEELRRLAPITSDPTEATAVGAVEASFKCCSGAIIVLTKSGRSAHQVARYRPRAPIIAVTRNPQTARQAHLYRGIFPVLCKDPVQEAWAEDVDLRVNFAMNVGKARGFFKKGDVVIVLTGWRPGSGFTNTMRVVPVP
Sequence of Pyruvate kinase (Leishmania mexicana) (Q27686 2-499 E452W): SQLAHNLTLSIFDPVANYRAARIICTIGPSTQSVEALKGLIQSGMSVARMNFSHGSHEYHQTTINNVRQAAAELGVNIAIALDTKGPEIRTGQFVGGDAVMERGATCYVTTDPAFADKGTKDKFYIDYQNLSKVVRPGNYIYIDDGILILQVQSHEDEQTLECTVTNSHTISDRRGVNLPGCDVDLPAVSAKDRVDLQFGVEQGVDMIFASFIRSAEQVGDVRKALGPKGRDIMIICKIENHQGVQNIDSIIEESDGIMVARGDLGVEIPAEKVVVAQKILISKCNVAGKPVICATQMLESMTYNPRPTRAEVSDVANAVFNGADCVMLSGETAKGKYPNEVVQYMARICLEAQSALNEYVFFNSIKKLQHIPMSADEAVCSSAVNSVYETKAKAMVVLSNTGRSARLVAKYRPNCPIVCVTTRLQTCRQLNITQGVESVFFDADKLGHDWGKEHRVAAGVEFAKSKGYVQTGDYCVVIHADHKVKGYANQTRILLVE

As to `CC(C)OC(=O)C(C)(C)Oc1ccc(C(=O)c2ccc(Cl)cc2)cc1`, the molecule was classed as inactive in experiment [1].

Turning to `NCCS`, the molecule was classed as inactive in experiment [1].

`CN(C)CCC(c1ccccc1)c1ccccn1` (centres undefined): the Potency result in experiment [2], in experiment [3], in experiment [5], in experiment [6], in [7] and in [8] was “inactive” throughout. Also, in experiment [4], the call was inactive.

For `CCn1cc(C(=O)O)c(=O)c2ccc(C)nc21`, the Potency entry in experiment [2], in experiment [3], in experiment [5], in [6], in [7] and in experiment [8] was “inactive” in each case. The molecule was classed as inactive in experiment [4].

As for `COc1ccccc1N1CCN(CCCNc2cc(=O)n(C)c(=O)n2C)CC1`, the outcome in [1] was inactive.

As to `CC(C)(C)c1ccc(C(O)CCCN2CCC(C(O)(c3ccccc3)c3ccccc3)CC2)cc1` (centres undefined), the call in [1] was inactive.

In the case of `O=C(O)CCc1nc(-c2ccccc2)c(-c2ccccc2)o1`, the result in [1] was inactive.

In the case of `CC(=O)O[C@]1(C(C)=O)CC[C@H]2[C@@H]3C=C(Cl)C4=CC(=O)[C@@H]5C[C@@H]5[C@]4(C)[C@H]3CC[C@@]21C`, the Potency result in experiment [2], in experiment [3], in experiment [5], in experiment [6] and in [7] was “inactive” throughout. The molecule was called inactive in experiment [4].

In the case of `CCN(CC)CCOC(=O)c1ccc(N)cc1`, the molecule was called inactive in experiment [1].

Regarding `O=C(O)c1cc(O)c2c(c1)C(=O)c1cccc(O)c1C2=O`, the Potency result in [2], in experiment [3], in experiment [5], in [6], in [7] and in experiment [8] was “inactive” in each case. For the same molecule, the result in experiment [4] was inactive.

`O=C1NCC2(CCN(CCc3ccccc3)CC2)O1`: in experiment [1], the call was inactive.

On to `CCN(CC)C(=O)c1ccc(O)c(OC)c1`, for which the outcome in experiment [1] was inactive.

With `O=c1cc(-c2ccc(O)cc2)oc2cc(O)cc(O)c12`, the call in [1] and in experiment [9] was inactive. Further, the Potency result in experiment [3], in experiment [5], in experiment [7] and in experiment [8] was “inactive” each time.

As for `CC1=C(/C=C/C(C)=C/C=C/C(C)=C/C(=O)Nc2ccc(O)cc2)C(C)(C)CCC1`, the Potency in [2] is 50.1 µM (active); in experiment [3] it was 31.6 µM (active); in experiment [5], 50.1 µM (active); in experiment [6], 39.8 µM (active); in experiment [7], 39.8 µM (active); in experiment [8] it was 39.8 µM (active). Besides, in experiment [1], the molecule was classed as inactive.

In the case of `CC/C(=C(\c1ccccc1)c1ccc(OCCN(C)C)cc1)c1ccccc1`, the molecule was called inactive in [1]. Besides, the figures for the Potency in experiment [3], in experiment [6] and in [7] were 25.1 µM (active), 50.1 µM (active) and 39.8 µM (active), respectively.

As to `CC(=O)CCCCn1c(=O)c2c(ncn2C)n(C)c1=O`, the call in experiment [1] was inactive.

Turning to `O=c1c(O)c(-c2ccc(O)cc2)oc2cc(O)cc(O)c12`, the Potency result in [2], in experiment [3], in experiment [5], in [6], in experiment [7] and in experiment [8] was “inactive” each time. Also, the result in [4] was inactive.

Turning to `O=c1c(-c2ccc(O)cc2)coc2cc(O)ccc12`, the Potency entry in experiment [2], in experiment [3], in experiment [5], in experiment [7] and in experiment [8] was “inactive” each time. Also, the molecule was classed as inactive in experiment [1] and in [4].

In the case of `CC(=O)c1ccc(S(=O)(=O)NC(=O)NC2CCCCC2)cc1`, the Potency entry in experiment [2], in experiment [5], in [6], in experiment [7] and in [8] was “inactive” each time. Moreover, the molecule was classed as inactive in experiment [1] and in [4].
